For 6 compounds, composite z-score and z-score results are on record in PubChem BioAssay.

The nature of test [1]: compounds binding Alexa647 anti-His antibody – biochemical, small-molecule microarray, 635 nm fluorescence, artefact control for SMM control protein annotation, primary screen (AID 1128).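 Also: score merges feature fluorescence with signal-to-noise for each printed compound spot.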 Particulars: higher = more signal.
The test system of test [2] is Human papillomavirus type 1a E7 protein (residues 1-88). Nature of the test: HPV1a E7 small-molecule binders, primary screen, biochemical, small-molecule microarray, residues 1-88, 635 nm (AID 1129). Particulars: small-molecule microarray binding, fluorescence 635 nm; higher = more signal.
The target of test [3] is Focal adhesion kinase 1 (Homo sapiens) (UniProt Q05397). In words: PTK2 protein binding on printed compound slides – biochemical, small-molecule microarray, 635/667 nm fluorescence, BSA, DTT, primary screen (AID 1130).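 Also: composite of spot emission at 667 nm and signal to noise over triplicate slides.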 Conditions: 635 nm fluorescence, higher = more signal.
Test [4] has as its system Fibrinogen (Alexa647-labelled). In words: Alexa647-fibrinogen binding to printed small molecules – biochemical, small-molecule microarray, 635/667 nm fluorescence, artefact control for SMM control-protein annotation, profiling panel (AID 1131).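 Also: z-score merges 667 nm fluorescence with per-spot signal-to-noise over triplicate slides.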 Particulars: fibrinogen-A647 binding fluorescence, higher = more signal.
Test [5] has as its target Follistatin (Homo sapiens) (UniProt P19883). In words: FST protein binding to printed compounds – biochemical, small-molecule microarray, 635/667 nm fluorescence, primary screen (AID 1132). Conditions: 635 nm fluorescence, higher = more signal.
For test [6], the target named is Fibroblast growth factor 2 (Homo sapiens) (UniProt P09038). Nature of the test: basic fibroblast growth factor binding to printed compounds – biochemical, small-molecule microarray, 635/667 nm fluorescence, primary screen (AID 1133). Particulars: FGF2, fluorescence 635/667, higher = more signal.
The nature of test [7]: JC-1 mitochondrial potential readout, lung cancer cells – cell-based, A549, JC-1 fluorescence, basal, 24 h, 100 nL, profiling panel (AID 1138).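 Also: A549 lung adenocarcinoma cells under basal conditions with no added stimulus; test concentration not given here.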 Particulars: higher = more signal.
The subject of a further test is Lefty1. Nature of the test: Lefty1 protein binding to printed compounds – biochemical, small-molecule microarray, 635/667 nm fluorescence, primary screen (AID 1139). Conditions: fluorescence 635/667, higher = more signal.
For test [8], the system named is wheat germ agglutinin (Triticum aestivum), Alexa647-labelled. In words: Alexa647-WGA lectin binding to printed small molecules – biochemical, small-molecule microarray, 635/667 nm fluorescence, artefact control for SMM control-protein annotation, profiling panel (AID 1140).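 Also: score merges 667 nm feature emission with signal to noise over triplicate slides.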 Particulars: WGA-A647 binding, 635 nm fluorescence, higher = more signal.
Test [9] concerns the target Luciferin 4-monooxygenase (Photinus pyralis) (UniProt P08659). In words: inhibition of purified Photinus pyralis luciferase – biochemical, luminescence, purified enzyme, 2006 set, primary screen (AID 1141).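 Also: cell-free assay with purified firefly luciferase at 100 ng per well in PBS; test concentration not given here.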 Conditions: purified firefly luciferase, SteadyGlo luminescence, 30 min; higher = more signal, called active from +8 up or from −8 down.
Test [10] deals with Wnt5a (protein binding on small-molecule microarray). Nature of the test: small molecules binding Wnt5a protein – biophysical, small-molecule microarray, 635/667 nm fluorescence, primary screen (AID 1142).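 Also: fluorescence read at 667 nm with signal to noise per printed feature.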 Conditions: 635 nm fluorescence, higher = more signal.
A short description of test [11]: ATP-based viability of Huh7 replicon cells – cell-based, CellTiter-Glo luminescence, basal, 48 h, cytotoxicity control for HCV replication inhibitor project, primary screen (AID 1143).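 Also: Huh7 hepatoma cells carrying a hepatitis C replication reporter with no stimulus; test concentration not given here.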 Conditions: higher = more signal, called active from +8 up or from −8 down.
The nature of test [12]: Pseudomonas biofilm growth suppression – PAO1 strain, BacTiter-Glo luminescence, LB-PBS, primary screen (AID 1144). Particulars: P. aeruginosa PAO1 biofilm, 12 h, higher = more signal.
A short description of test [13]: basal CRE-LacZ reporter activity in PC12 – cell-based, unstimulated, primary screen (AID 1145). Conditions: no forskolin, luminescence, 4.5 h, higher = more signal, called active from +8 up or from −8 down.
The nature of test [14]: forskolin-driven CRE-LacZ activity in PC12 – cell-based, CRE-LacZ reporter, forskolin-stimulated, primary screen (AID 1146).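 Also: PC12 cells with 6xCRE LacZ reporter stimulated by forskolin 10 µM; beta-galactosidase reporter signal reflecting CREB driven transcription.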 Conditions: luminescence, 4.5 h, higher = more signal, called active from +8 up or from −8 down.
Test [15] addresses Streptavidin (Streptomyces avidinii) (UniProt P22629). In words: compounds binding control protein streptavidin – biophysical, small-molecule microarray, 635/667 nm fluorescence, artefact control for SMM compound annotation, primary screen (AID 1147).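 Also: signal reflects streptavidin binding to arrayed compounds as a control protein.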 Particulars: higher = more signal.
Test [16] is described as follows: probe aInhba binding on compound microarray – biochemical, small-molecule microarray, 635/667 nm fluorescence, primary screen (AID 1148).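 Also: score merges 667nm spot fluorescence with signal-to-noise for antibody binding to printed compounds.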 Conditions: higher = more signal.
Test [17] has as its target Torsin-1A (Homo sapiens) (UniProt O14656). In words: TOR1A wild-type binding on microarray – cell lysate, small-molecule microarray, lysate, 635/667 nm, primary screen (AID 1149). Conditions: COS7 hTOR1A-WT lysate, 635 nm fluorescence, higher = more signal.
For test [18] the target is unchanged. Nature of the test: torsin A mutant lysate binding on microarrays – cell lysate, small-molecule microarray, COS7 lysate, 635/667 nm fluorescence, primary screen (AID 1150).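 Also: score pools 667 nm emission and signal to noise measuring lysate protein binding.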 Particulars: COS7 hTOR1A mutant lysate, 635 nm fluorescence, higher = more signal.
Test [19] concerns Sonic hedgehog protein (Shh). In words: Sonic hedgehog microarray binding compounds – biochemical, small-molecule microarray, 635/667 nm fluorescence, primary screen (AID 1151).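 Also: Shh protein binding to compounds spotted on small-molecule microarray slides; score combines spot fluorescence intensity with signal-to-noise across triplicate slides.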 Conditions: 635 nm fluorescence, higher = more signal.

The source made the active and inactive calls. Unless noted, no rule for the calls is given here.

Fibroblast growth factor 2 (Homo sapiens), sequence (P09038 whole entry, looked up): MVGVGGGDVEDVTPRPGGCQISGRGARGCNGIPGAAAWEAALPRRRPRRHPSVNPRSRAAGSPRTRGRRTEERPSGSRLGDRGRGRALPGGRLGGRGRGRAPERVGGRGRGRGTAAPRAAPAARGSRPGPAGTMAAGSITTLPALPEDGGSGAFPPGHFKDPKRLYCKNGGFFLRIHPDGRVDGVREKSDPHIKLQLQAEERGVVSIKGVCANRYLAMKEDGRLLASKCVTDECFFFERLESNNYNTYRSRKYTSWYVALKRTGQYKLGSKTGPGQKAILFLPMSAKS
Follistatin (Homo sapiens), sequence (P19883 whole entry, looked up): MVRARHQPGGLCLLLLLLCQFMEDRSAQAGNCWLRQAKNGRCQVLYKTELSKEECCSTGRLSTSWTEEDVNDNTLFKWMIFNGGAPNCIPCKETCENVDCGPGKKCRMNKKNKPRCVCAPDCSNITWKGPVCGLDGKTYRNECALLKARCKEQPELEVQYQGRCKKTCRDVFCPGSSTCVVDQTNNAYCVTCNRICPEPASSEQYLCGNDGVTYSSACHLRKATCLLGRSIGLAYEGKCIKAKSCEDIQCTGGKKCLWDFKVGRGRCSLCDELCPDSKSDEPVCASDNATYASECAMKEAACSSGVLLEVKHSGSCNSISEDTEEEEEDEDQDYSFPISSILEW
Torsin-1A (Homo sapiens), sequence (O14656 whole entry, looked up): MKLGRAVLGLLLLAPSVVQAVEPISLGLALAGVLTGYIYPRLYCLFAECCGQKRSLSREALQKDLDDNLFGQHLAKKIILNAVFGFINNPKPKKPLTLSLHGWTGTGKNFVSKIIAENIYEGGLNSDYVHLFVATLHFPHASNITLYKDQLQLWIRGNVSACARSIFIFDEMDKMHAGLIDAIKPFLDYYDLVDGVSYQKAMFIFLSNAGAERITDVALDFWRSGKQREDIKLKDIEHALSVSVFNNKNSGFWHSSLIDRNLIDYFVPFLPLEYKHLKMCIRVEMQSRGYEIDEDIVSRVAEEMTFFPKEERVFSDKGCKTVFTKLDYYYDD
Luciferin 4-monooxygenase (Photinus pyralis), sequence (P08659 whole entry, looked up): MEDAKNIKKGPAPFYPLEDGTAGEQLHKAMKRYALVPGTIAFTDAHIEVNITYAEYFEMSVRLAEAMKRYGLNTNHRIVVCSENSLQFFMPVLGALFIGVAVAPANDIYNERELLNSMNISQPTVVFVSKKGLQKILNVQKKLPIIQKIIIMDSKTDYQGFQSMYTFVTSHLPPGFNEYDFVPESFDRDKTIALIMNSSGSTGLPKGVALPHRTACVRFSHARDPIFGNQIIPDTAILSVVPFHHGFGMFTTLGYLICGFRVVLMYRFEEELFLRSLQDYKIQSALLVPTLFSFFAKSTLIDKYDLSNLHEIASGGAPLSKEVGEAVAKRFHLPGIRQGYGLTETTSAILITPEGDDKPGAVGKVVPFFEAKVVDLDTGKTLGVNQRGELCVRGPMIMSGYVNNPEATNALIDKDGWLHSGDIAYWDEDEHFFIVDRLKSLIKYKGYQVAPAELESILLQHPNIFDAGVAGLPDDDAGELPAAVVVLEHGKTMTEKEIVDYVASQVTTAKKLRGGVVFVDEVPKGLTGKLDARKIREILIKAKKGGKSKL
Focal adhesion kinase 1 (Homo sapiens), sequence (Q05397 whole entry, looked up): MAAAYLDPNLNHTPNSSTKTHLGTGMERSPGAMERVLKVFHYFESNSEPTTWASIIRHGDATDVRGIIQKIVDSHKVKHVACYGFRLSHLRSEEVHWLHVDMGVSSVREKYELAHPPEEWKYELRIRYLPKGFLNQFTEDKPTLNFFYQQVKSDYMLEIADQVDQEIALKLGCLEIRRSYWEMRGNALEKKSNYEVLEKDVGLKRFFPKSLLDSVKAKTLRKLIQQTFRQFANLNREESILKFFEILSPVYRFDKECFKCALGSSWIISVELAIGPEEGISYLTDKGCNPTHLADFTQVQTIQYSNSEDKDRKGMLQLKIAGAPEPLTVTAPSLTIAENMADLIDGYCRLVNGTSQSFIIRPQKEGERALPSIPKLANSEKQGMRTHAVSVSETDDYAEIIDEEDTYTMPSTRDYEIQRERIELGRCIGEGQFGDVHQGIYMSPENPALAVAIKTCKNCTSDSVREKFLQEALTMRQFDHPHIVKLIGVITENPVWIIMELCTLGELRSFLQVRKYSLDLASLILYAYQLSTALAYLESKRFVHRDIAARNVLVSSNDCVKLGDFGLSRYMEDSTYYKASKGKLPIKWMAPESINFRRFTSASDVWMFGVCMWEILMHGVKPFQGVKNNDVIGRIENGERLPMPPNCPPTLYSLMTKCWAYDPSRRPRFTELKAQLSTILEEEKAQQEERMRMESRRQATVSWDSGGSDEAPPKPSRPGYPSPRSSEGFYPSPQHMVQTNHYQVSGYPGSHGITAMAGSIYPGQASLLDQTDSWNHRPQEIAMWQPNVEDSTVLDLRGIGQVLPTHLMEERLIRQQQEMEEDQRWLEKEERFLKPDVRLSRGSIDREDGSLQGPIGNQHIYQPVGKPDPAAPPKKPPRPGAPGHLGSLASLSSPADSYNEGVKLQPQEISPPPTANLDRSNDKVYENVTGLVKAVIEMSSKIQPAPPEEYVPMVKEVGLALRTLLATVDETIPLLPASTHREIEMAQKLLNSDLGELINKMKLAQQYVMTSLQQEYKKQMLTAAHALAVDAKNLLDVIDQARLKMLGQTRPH
Streptavidin (Streptomyces avidinii), sequence (P22629 whole entry, looked up): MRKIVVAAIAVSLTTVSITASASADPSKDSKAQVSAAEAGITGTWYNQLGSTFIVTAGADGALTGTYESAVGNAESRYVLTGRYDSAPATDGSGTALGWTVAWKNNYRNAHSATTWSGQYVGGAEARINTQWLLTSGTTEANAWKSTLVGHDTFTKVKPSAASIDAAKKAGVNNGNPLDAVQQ

As to `C=CC1(C(=O)OC)CC=C(C(=O)OC)CC1` (stereo not given), the composite z-score came to 0.731 in test [1]; 0.901 in test [2]; 0.286 in test [3]; 0.862 in [4]; 0.65 in test [5]; 0.653 in test [6]. Besides, the composite z-score in the test on Lefty1 was 0.308; in test [8], 0.184; in test [10] it was 0.181; in test [15] it was 0.596; in test [16] it was -0.154; in the test with Torsin-1A (Homo sapiens) [17], 0.226. For the same compound, the values for the composite z-score (with Torsin-1A (Homo sapiens) [18]; in test [19]) were 0.823 and 0.434, respectively. Besides, the z-score is 0.263 in [7]; 0.723 (inactive) in [9]; -1.3 (inactive) in test [11]; 0.132 (inactive) in test [12]; 0.332 (inactive) in [13]; 0.0857 (inactive) in [14].

As for `C[C@H]1NC(=O)[C@@]23C(=O)N[C@@H](Cc4ccccc4)C2[C@H](C)[C@@]2(C)O[C@H]2C3/C=C/C/C=C\CNC(=O)[C@@H]2CCCN2C1=O` (stereo not given in full), the composite z-score is -0.224 in test [1]; 0.303 in test [2]; 0.0122 in test [3]; 0.859 in test [4]; 1.05 in test [5]; 0.692 in test [6]. For the same compound, the composite z-score in the test on Lefty1 was 0.946; in [8], 0.765; in test [10], 0.168; in test [15], 0.301; in test [16], -0.0589; with Torsin-1A (Homo sapiens) [17], 0.396. Besides, the composite z-score in the test with Torsin-1A (Homo sapiens) [18] is -0.103; in test [19], 1.73. Moreover, the z-score in [7] was 0.419; in [9], 0.193 (inactive); in test [11] it was -0.0568 (inactive); in [12] it was -0.545 (inactive); in test [13], 1.03 (inactive); in [14] it was 0.647 (inactive).

`OCCCC1=CC(c2cccs2)N(Cc2cc3c(cc2Br)OCO3)CC1` (stereo not given): the composite z-score was 0.992 in [1]; 0.213 in test [2]; 0.585 in test [3]; 0.772 in [4]; 0.333 in test [5]; 0.076 in test [6]. In addition, the composite z-score was 0.433 in the test on Lefty1; 0.929 in test [8]; -0.094 in test [10]; -0.0072 in [15]; -0.024 in test [16]; 0.155 with Torsin-1A (Homo sapiens) [17]. Further, the composite z-score with Torsin-1A (Homo sapiens) [18] worked out at 0.396; in [19], 1.4. The z-score in test [7] was 1.39; in [9], -0.0407 (inactive); in [11], -1.18 (inactive); in test [12], -0.137 (inactive); in test [13] it was 0.0563 (inactive); in test [14], -0.056 (inactive).

As for `C=C(CCCC)/C(=C/C[C@@H](OC(C)=O)c1ccc(OCCO)cc1)c1cnc2ccccc2c1`, the composite z-score in test [1] was 1.42; in [2], 0.974; in test [3], 0.153; in [4], 0.539; in test [5], 1.12; in test [6] it was 0.502. The composite z-score was 0.856 in the test with Lefty1; 0.773 in test [8]; -0.0157 in test [10]; 0.514 in test [15]; -0.0405 in [16]; -0.197 with Torsin-1A (Homo sapiens) [17]. Besides, the composite z-score in the test with Torsin-1A (Homo sapiens) [18] came to 0.101; in [19] it was 1.77. The z-score in [7] is 1.49; in [9], -1.81 (inactive); in [11], -0.842 (inactive); in test [12], -1.02 (inactive); in test [13] it was 1.21 (inactive); in test [14], -0.438 (inactive).

On to `NC(=O)[C@@H]1[C@H]2C(=O)O[C@H](c3ccccc3)[C@H](c3ccccc3)N2[C@H](c2ccc(O)cc2)[C@@]12C(=O)Nc1ccccc12`, for which the composite z-score in test [1] is -0.393; in test [2] it was -0.507; in test [3] it was 0.119; in [4] it was -0.538; in test [5] it was -0.5; in test [6], -1.17. Moreover, the composite z-score in the test with Lefty1 is -0.827; in test [8], 0.156; in test [10], -0.766; in test [15], -0.99; in test [16], -0.152; with Torsin-1A (Homo sapiens) [17], -2.99. For the same compound, the composite z-score with Torsin-1A (Homo sapiens) [18] is -2.06; in test [19] it was 0.154. Besides, the z-score in test [7] is -1.11; in [9] it was -0.366 (inactive); in test [11] it was -4.14 (inactive); in test [12], -0.609 (inactive); in [13], -0.491 (inactive); in [14], 0.276 (inactive).

With `CC1CC/C=C\[C@H]2OC34C=CCN(C(C)(C)C)C(=O)[C@H]3N(C(C)CO)C(=O)[C@@H]4C2C(=O)O1` (stereo not given in full), the composite z-score in test [1] was -1.63; in test [2], -2.07; in test [3] it was -0.9; in [4], -2.02; in [5] it was -0.397; in [6], -0.121. The composite z-score in the test with Lefty1 is -0.248; in test [8], -1.61; in test [10], -0.273; in [15], -1.3; in test [16], -0.128; with Torsin-1A (Homo sapiens) [17], -0.468. In addition, the composite z-score is -0.441 with Torsin-1A (Homo sapiens) [18] and 0.622 in test [19]. The z-score is 0.348 in test [7]; -0.694 (inactive) in test [9]; 0.4 (inactive) in test [11]; 1.01 (inactive) in [12]; -0.22 (inactive) in [13]; 0.826 (inactive) in [14].
